Data from PubChem BioAssay (NCATS).
Inconclusive results are not listed. Active and inactive are the calls of the source. Unless noted, calls follow the shape of the dose curve; as a rule, active = well fitted curve in the direction sought with a large enough effect; inconclusive = small, poorly fitted or top-dose-only effect, or another doubt; inactive = no such curve, though single readings can be large; an effect the other way counts as inactive or inconclusive.

Legend:
[1] = target: Cytochrome P450 1A2 (Homo sapiens) (UniProt P05177); assay: p450-cyp1a2 (AID 410; calls by dose curve;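 also: -100% = full effect of reference inhibitor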)
Sequence of Cytochrome P450 1A2 (Homo sapiens) (P05177 whole entry, looked up): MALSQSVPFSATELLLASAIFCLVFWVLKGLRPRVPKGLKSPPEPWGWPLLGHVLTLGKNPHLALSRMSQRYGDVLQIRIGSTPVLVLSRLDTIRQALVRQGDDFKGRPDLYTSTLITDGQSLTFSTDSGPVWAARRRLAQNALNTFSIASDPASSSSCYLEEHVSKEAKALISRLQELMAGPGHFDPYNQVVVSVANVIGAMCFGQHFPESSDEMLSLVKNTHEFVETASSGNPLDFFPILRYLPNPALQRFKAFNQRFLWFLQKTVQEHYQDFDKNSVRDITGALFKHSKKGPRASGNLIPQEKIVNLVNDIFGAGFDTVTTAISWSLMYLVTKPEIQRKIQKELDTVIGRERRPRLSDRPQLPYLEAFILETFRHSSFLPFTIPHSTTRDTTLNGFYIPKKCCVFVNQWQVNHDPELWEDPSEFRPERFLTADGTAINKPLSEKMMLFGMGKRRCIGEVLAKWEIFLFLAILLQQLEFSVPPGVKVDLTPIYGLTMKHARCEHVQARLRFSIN
Summary of the method: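 Luminescent demethylation readout: Luciferin-ME (100uM, equal to Km) turned over by 20nM CYP1A2 for 60 min at room temperature after NADPH regeneration addition, following 10 min compound preincubation. Normalization used 57 uM furafylline as full inhibition.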

[2] = NFAT Signaling Pathway (AID 444; active = well fitted curve in either direction with a large enough effect, not every such curve was filed as active;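 also: carbachol stimulus at about its EC50 of 1 µM final; % is scaled to controls: 0 for no effect and ±100 for the full control effect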); conditions: Jurkat NFAT-bla M1, carbachol, beta-lactamase ratio, 5 h; at 38 µM (top of the series)
Summary of the method: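 Read-out: CCF4 FRET ratio (460 nm/530 nm) after 1 h RT dye loading, used for %activity and AC50 from titration series. Cells: Jurkat NFAT-β-lactamase/M1 line, treated with compound plus 1 uM carbachol for 5 h, 37 °C.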

[3] = target: Glucocorticoid receptor (Homo sapiens) (UniProt P04150); assay: GR-GFP Redistribution (AID 450;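 active = compounds whose dose series gives a full or clear partial fitted curve of increased nuclear translocation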; also: potency is read from the fitted curve at half-maximal effect); conditions: U2OS GR-GFP nuclear translocation, laser cytometry, 2 h
Sequence of Glucocorticoid receptor (Homo sapiens) (P04150 whole entry, looked up, the tested form may be a part): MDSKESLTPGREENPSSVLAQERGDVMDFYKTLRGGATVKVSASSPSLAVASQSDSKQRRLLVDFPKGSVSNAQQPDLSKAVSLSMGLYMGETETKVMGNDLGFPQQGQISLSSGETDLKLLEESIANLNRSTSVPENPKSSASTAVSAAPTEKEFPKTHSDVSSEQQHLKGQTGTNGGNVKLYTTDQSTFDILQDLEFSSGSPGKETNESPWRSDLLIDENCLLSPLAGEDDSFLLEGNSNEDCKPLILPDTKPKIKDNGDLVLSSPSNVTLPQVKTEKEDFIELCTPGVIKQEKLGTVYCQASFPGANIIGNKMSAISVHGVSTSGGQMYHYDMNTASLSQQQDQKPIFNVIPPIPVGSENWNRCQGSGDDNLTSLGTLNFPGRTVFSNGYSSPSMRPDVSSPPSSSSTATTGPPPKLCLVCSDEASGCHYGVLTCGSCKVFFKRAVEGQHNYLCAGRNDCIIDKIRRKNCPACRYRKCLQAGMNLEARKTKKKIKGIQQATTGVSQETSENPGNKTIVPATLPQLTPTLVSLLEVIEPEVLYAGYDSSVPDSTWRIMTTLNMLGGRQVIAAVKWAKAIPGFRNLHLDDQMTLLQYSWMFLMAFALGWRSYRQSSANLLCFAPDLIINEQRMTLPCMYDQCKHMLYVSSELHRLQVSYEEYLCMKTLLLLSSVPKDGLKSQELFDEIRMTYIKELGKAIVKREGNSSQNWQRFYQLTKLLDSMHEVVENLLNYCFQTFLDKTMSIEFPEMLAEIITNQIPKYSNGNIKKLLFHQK

[4] = target: Glucocorticoid receptor (Homo sapiens) (UniProt P04150); assay: GR-EFC Redistribution (AID 451; calls by dose curve; also: potency is read from the fitted curve at half-maximal effect); conditions: CHO-K1 GR-EFC translocation, beta-gal luminescence, 2 h
Summary of the method: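 Translocation of GR-ED fusion to nuclear EA restores b-gal, read by luminescence after 1 h room-temperature detection. Engineered CHO-K1 biosensor cells, 1,000/well, exposed 2 h at 37 C to titrations up to 46 uM final.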

[5] = target: Mitogen-activated protein kinase 10 (Mus musculus) (UniProt Q61831); assay: JNK3 AlphaScreen Assay (AID 530; active = well fitted curve in either direction with a large enough effect, not every such curve was filed as active;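 also: kinase came from lysate of stimulated human HepG2 cells; signal reports phosphorylation of biotinylated GST-cJun 1-79 at Ser73 with 10 µM ATP; % is scaled to controls: 0 for no effect and ±100 for the full control effect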)
Summary of the method: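 qHTS titrations with 15 min compound pre-incubation before adding ATP (10 uM final). Read-out: AlphaScreen of Ser73-phosphorylated biotin-GST-cJun using HepG2 lysate JNK3 activated by IL-1β and TNFα.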

[6] = target: 3',5'-cyclic-AMP phosphodiesterase 4B (Homo sapiens) (UniProt Q07343); assay: qHTS Assay for Inhibitors of PDE-IV (AID 607; active = well fitted activation curve with a large enough effect in the main read-out, with a control signal flat, not every such curve was filed as active; also: % of control where 0% means no effect)
Sequence of 3',5'-cyclic-AMP phosphodiesterase 4B (Homo sapiens) (Q07343 whole entry, looked up): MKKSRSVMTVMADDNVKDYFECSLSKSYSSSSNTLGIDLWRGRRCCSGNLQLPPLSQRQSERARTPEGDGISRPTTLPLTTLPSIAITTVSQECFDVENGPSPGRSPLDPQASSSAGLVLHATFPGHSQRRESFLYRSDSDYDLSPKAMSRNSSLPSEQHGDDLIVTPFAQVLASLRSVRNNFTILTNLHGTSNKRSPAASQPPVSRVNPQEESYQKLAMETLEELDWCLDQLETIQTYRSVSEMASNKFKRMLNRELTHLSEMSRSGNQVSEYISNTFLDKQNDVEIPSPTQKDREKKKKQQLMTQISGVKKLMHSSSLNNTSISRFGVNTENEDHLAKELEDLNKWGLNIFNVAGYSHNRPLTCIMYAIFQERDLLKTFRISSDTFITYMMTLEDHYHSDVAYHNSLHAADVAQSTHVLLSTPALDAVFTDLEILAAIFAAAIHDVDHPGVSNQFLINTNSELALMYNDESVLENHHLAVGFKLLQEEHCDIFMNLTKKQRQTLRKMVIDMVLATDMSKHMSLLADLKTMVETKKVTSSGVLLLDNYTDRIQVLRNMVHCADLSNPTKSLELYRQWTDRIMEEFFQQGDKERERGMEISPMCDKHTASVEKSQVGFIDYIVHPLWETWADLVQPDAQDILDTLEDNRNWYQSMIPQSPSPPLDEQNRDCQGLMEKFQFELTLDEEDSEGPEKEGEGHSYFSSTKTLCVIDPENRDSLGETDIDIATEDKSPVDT
Summary of the method: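 The readout is membrane depolarisation from a cAMP-sensing CNG channel, detected with a potential dye at ex 535/em 590. Cells were HEK293-derived (endogenous PDE-IV) at 1000 cells/well, titrated up to 22.9 uM final.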

[7] = target: Guanine nucleotide-binding protein G(i) subunit alpha-1 (Homo sapiens) (UniProt P63096); assay: qHTS Assay for Inhibitors of RGS12 GoLoco Motif Activity (Green Fluorophore) (AID 879);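 also: 0% = labeled peptide with Gαi1 and full inhibition = labeled peptide alone without protein; negative values mean loss of peptide binding seen as reduced polarization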
Sequence of Guanine nucleotide-binding protein G(i) subunit alpha-1 (Homo sapiens) (P63096 whole entry, looked up): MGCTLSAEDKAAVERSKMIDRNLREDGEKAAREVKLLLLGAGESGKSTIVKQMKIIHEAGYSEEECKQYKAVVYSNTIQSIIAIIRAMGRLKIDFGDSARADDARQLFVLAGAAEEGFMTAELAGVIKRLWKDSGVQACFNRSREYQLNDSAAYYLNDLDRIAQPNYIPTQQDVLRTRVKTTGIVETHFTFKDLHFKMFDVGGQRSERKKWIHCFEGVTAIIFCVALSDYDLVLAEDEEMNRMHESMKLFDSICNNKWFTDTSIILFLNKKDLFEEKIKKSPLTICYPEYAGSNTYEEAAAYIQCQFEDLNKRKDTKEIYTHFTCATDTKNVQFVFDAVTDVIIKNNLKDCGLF
Summary of the method: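 A drop in FITC polarization marked displacement of the FITC-tagged RGS12 GoLoco peptide (10 nM) from Gαi1 (50 nM). Compounds were incubated 10 min at room temperature in Tris pH 7.5 buffer containing 150 mM NaCl, 0.1 mM GDP and 0.05% NP40; unlabeled peptide titration served as control.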

[8] = target: Cytochrome P450 3A4 (Homo sapiens) (UniProt P08684); assay: qHTS Assay for Activators of Cytochrome P450 3A4 (AID 885); also: nearly all actives have a fitted effect of over 65% in size
Sequence of Cytochrome P450 3A4 (Homo sapiens) (P08684 whole entry, looked up): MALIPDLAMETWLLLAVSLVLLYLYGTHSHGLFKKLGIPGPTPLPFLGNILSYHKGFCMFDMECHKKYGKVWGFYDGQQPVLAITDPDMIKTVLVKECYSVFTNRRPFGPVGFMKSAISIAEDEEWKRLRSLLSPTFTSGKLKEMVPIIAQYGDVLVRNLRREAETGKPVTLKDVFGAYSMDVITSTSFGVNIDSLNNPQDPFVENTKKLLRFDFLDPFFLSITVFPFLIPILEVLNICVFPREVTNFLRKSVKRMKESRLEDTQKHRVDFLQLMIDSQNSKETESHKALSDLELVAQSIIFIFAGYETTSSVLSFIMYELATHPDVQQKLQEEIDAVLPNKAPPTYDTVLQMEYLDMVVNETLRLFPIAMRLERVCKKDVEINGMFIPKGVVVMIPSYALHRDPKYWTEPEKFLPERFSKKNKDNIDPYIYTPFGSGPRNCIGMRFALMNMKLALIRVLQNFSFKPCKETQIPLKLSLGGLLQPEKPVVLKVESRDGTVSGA
Summary of the method: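 Activators are scored by enhanced luminescence from CYP3A4 conversion of luciferin-PPXE (25uM, equal to KM) to luciferin, after 60 min at RT with an NADPH-regenerating system.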

[9] = target: Muscarinic acetylcholine receptor M1 (Rattus norvegicus) (UniProt P08482); assay: qHTS Assay for Antagonists of Acetylcholine Muscarinic M1 Receptor: Kinetic Measurement of Intracellular Calcium Response (AID 943);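 also: Fluo-4 calcium signal as peak divided by basal fluorescence over 4 min; nearly all actives have a fitted effect of over 75% in size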
Sequence of Muscarinic acetylcholine receptor M1 (Rattus norvegicus) (P08482 whole entry, looked up): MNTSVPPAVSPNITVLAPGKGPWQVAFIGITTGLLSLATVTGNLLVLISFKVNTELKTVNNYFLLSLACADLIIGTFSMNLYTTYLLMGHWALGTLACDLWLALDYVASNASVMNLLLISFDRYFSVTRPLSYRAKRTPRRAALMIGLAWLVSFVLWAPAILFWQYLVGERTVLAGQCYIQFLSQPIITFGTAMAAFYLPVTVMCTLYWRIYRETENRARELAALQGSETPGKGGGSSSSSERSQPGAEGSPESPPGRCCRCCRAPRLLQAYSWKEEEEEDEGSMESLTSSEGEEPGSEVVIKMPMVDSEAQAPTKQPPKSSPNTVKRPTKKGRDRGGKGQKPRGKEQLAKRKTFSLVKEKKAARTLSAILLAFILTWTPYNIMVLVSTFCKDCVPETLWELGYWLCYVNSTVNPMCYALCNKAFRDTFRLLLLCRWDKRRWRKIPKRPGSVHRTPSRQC
Summary of the method: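 Antagonism measured as reduction of carbachol-evoked (EC80, 100 nM final) calcium flux in rat M1-CHO cells after 10 min compound exposure. Fluo-4 signal read kinetically; ratio of maximal to basal fluorescence.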

[10] = target: Muscarinic acetylcholine receptor M1 (Rattus norvegicus) (UniProt P08482); assay: qHTS Assay for Antagonists of Acetylcholine Muscarinic M1 Receptor: Measurement of IP-One Response (AID 944); also: nearly all actives have a fitted effect of over 75% in size
Summary of the method: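 IP1 accumulation measured via TR-FRET between d2-IP1 and Eu-cryptate anti-IP1 antibody after carbachol (200 nM, EC80) stimulation for 30 min; rat M1-transfected CHO cells received compound 10 min before agonist.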

[11] = target: Pyruvate kinase (Leishmania mexicana) (UniProt Q27686); assay: qHTS Validation Assay for Inhibitors of Leishmania Mexicana Pyruvate Kinase (AID 945);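 also: 0% = DMSO only neutral control wells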
Sequence of Pyruvate kinase (Leishmania mexicana) (Q27686 2-499 E452W): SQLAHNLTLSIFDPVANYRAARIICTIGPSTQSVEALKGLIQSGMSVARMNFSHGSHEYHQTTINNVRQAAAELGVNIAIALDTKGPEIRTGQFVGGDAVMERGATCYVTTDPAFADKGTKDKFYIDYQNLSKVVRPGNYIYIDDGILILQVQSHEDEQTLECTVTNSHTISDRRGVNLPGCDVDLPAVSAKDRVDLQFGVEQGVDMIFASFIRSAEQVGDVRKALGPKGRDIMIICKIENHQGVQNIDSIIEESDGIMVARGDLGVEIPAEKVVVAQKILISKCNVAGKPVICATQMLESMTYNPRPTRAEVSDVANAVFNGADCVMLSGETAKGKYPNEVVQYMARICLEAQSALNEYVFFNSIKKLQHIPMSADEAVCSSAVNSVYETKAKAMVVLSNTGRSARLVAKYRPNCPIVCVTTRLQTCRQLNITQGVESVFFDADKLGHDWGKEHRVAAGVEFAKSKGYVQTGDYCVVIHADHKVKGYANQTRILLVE
Summary of the method: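 LmPYK E451W 0.2 nM; 0.5 mM PEP, 0.1 mM ADP, 7 mM MgCl2, 50 mM KCl, imidazole pH 7.2, 0.01% Tween 20, 0.05% BSA; 1 h RT; PKLight luminescence; DMSO-normalized.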

[12] = target: Alpha-galactosidase A (Homo sapiens) (UniProt P06280); assay: Counterscreen for Glucocerebrosidase Inhibitors: qHTS Assay for Human alpha-Galactosidase at pH 4.5 (AID 992); also: 0% is about no effect
Sequence of Alpha-galactosidase A (Homo sapiens) (P06280 whole entry, looked up): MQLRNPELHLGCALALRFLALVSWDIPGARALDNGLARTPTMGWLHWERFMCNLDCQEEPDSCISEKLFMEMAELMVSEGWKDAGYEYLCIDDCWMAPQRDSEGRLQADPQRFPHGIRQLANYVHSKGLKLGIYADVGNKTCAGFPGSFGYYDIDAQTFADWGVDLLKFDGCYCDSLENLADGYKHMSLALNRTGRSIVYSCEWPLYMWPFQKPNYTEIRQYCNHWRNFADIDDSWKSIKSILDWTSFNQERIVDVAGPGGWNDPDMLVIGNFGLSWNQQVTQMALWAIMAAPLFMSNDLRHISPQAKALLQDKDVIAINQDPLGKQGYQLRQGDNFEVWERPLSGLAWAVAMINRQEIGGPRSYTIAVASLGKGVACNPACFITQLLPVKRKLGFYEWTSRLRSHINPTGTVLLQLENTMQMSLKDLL
Summary of the method: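 Fluorogenic 4-MU alpha-D-galactoside (80 uM) hydrolysis, 2 nM enzyme, pH 4.5 citrate buffer + 0.005% Tween-20; 20 min RT; NaOH/glycine pH 10 stop; Ex365/Em440. Compounds titrated 0.7 nM–77 uM; Hill-equation AC50.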

[13] = target: alpha-glucosidase (Oryza sativa, rice) (UniProt Q653V4); assay: Counterscreen for Glucocerebrosidase Inhibitors: qHTS Assay for Rice alpha-Glucosidase at pH 5.0 (AID 997);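 also: 0% = full activity with enzyme and -100% = basal without enzyme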
Summary of the method: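 Endpoint fluorogenic assay at pH 5.0: compounds (0.7 nM to 77 uM) titrated against 4 nM rice enzyme and 400 uM 4-MU-alpha-glucoside for 20 min at room temperature; NaOH/glycine stop, read ex 365/em 440 nm, Hill-fitted AC50.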

[14] = target: DNA repair nuclease/redox regulator APEX1 (Homo sapiens) (UniProt P27695); assay: qHTS Validation Assay for Inhibitors of the Human Apurinic/apyrimidinic Endonuclease 1 (APE1) (AID 1705;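 also: TAMRA fluorescence gain over two minutes as APE1 cuts a quenched THF abasic duplex; % is scaled to controls: 0 for no effect and ±100 for the full control effect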)
Sequence of DNA repair nuclease/redox regulator APEX1 (Homo sapiens) (P27695 whole entry, looked up): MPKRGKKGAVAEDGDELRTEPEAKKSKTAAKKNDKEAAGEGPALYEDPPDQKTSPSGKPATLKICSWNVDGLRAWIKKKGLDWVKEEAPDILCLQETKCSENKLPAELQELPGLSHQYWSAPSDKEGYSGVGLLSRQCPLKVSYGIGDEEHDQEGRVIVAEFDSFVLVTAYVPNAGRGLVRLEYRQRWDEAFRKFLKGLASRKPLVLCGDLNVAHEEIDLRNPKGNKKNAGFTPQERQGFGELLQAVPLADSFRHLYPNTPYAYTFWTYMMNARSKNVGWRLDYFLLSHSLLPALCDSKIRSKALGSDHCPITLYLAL
Summary of the method: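 Endonuclease activity of human APE1 is followed as dequenching when the enzyme incises a tetrahydrofuran abasic site in a short duplex labelled 5'-TAMRA/3'-BHQ-2 (50 nM final), after 15 min enzyme–compound preincubation at room temperature.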

[15] = Counterscreen for APE1 Inhibitors: Fluorescent Dye Displacement Validation Assay (AID 1707);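 also: plate controls were ThO with dsDNA and no compound for no effect and ThO without dsDNA for full effect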
Summary of the method: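 Endpoint fluorescence read at 480 nm excitation / 540 nm emission; DNA-binding compounds lower signal by displacing 250 nM Thiazole Orange from 50 nM dsDNA containing a tetrahydrofuran abasic site, Tris-HCl pH7.5 buffer with NaCl and MgCl2.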

[16] = target: Endonuclease 4 (Escherichia coli (strain K12)) (UniProt P0A6C1); assay: Counterscreen for APE1 Inhibitors: qHTS Validation Assay for Inhibitors of Endonuclease IV (AID 1708); also: % is scaled to controls: 0 for no effect and ±100 for the full control effect
Summary of the method: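 Incision of a double-stranded 50 nM TAMRA/BHQ-2 abasic substrate was followed kinetically (525/598 nm, reads every 60 s) after 15 min enzyme–compound preincubation with 2 nM EndoIV in pH 7.5 Tris buffer with MgCl2, DTT and Tween-20; concentration-response format.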

[17] = qHTS for differential inhibitors of proliferation of Plasmodium falciparum line 3D7 (AID 1876);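 also: parasite growth measured after three days of culture; 0% = vehicle wells and -100% = reference inhibitor wells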
[18] = qHTS for differential inhibitors of proliferation of Plasmodium falciparum line D10 (AID 1877);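 also: parasites grown with compound for 72 h before DNA staining; plate controls were vehicle wells for no effect and reference inhibitor wells for full effect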

NCCNS(=O)(=O)c1cccc2cnccc12
inactive: Potency [1] | activity change, negative = inhibition [2] -13.5% | Potency [3] > 46 µM | Potency [4] > 46 µM | Potency [5] | Potency [6] | outcome [7] | Potency [8] | Potency [9] | Potency [10] | Potency [11] | outcome [12] | outcome [13] | Potency [14] | Potency [15] | Potency [16] | Potency [17] | Potency [18]
